This excerpt belongs to a sample that is enriched for hits.
Pf apPOL inh = Pf-apPOL DNA polymerase inhibition; Recombinant Pf-apPOL, molecular beacon fluorescence, 1.5 h; hit rate 0.25% among 210,000; inhibition, % at 10 µM; AID 1794808
mHTT CaM bind = inhibitors of human mutant huntingtin-calmodulin interaction; hit rate 3.6% among 190,000; AlphaScreen His-mHTT/GST-CaM binding, luminescence; inhibition, % at 15 µM; P42858
Numbers stand for hits; – = inactive; · = no result given. Rule as the data show it: active = inhibition above about 50%; inactive = the rest.

SMILES | Pf apPOL inh | mHTT CaM bind
COC1N(c2ccccc2)N=C(c2ccccc2)N1c1ccccc1 (configuration not stated) | · | –
COc1ccc(-c2coc3c4c(ccc3c2=O)OCN(CC2CCCO2)C4)cc1 (configuration not stated) | – | –
CN1C(=O)C2CCCCN2c2ccc(C(=O)N3CCN(c4cccc(Cl)c4)CC3)cc21 (configuration not stated) | – | 99
CCNC(=O)C1Cc2ccc(OC)cc2N2CCN(Cc3ccc(F)cc3)CC12 (configuration not stated) | – | –
CCOc1ccc(NC(=O)c2cn3c(n2)CCCC3)cc1 | – | –
COc1cccc(C2CC(c3cccc(C)c3)=NN2C(=O)CN2CCCCC2)c1 (configuration not stated) | – | 55
COc1ccc(Nc2ncc3c(n2)CCN(Cc2ccccc2OC)C3)c(OC)c1 | – | –
CNC1CCc2cc(OC)c(OC)c(OC)c2-c2ccc(O)c(=O)cc21 (configuration not stated) | – | ·
O=C(c1cc(C2CC2)n(C2CCS(=O)(=O)C2)n1)N1CCN(c2cccc(Cl)c2)CC1 (configuration not stated) | – | 84.3
CC1CCc2c(sc3nc4c5ccccc5c(NCc5ccco5)nn4c(=O)c23)C1 (configuration not stated) | – | –
CCc1ccc(NC(=O)N2CCn3cccc3C2Cc2ccccc2)cc1 (configuration not stated) | – | –
COc1cc(OC)cc(-c2nc3n(n2)C(c2ccccc2)C2=C(CCCC2=O)N3)c1 (configuration not stated) | – | –
Cc1ccc(N2C(=O)C(C)SC23C(=O)Nc2ccccc23)cc1 (configuration not stated) | – | –
COc1cccc(C2C=C(c3ccc(Br)cc3)Nc3nnnn32)c1OC (configuration not stated) | – | –
COc1ccc(-c2c3c(=O)n(C)c(=O)n(C)c3cn2-c2ccccc2N)cc1 | – | –
Cc1cc(C)c2c(c1)C1C=CCC1C(c1ccc(C(=O)O)cc1)N2 (configuration not stated) | – | 74.0
Cc1ccc(CNC(=O)c2cc(-c3ccc(Br)s3)nc3ccccc23)o1 | – | 96
Cc1ccc(-n2cc(C(=O)NCc3cccs3)nn2)cc1 | – | –
O=C(Nc1ccc(NC(=O)c2ccc([N+](=O)[O-])cc2Cl)cc1Cl)c1ccco1 | – | –
CCc1ccccc1NC(=O)C1c2cc(OC)c(OC)cc2C(=O)N2CCc3ccccc3C12 (configuration not stated) | – | 63
COc1cc([N+](=O)[O-])cc2c1NC(c1ccc(Cl)cc1)C1CC=CC21 (configuration not stated) | – | –
CN(C)c1ccc(C=NNC2=NCCN2)cc1 | – | ·
Cc1cnc2c(ccc3c(C)c(C)cnc32)c1C | · | 100.2
C=CCc1ccccc1OCC(O)CN1CCN(c2ccccc2OC)CC1 (configuration not stated) | – | –
CCOc1ccc(/C=C2\C(=O)Nc3ccc(Br)cc32)cc1 | – | –
SMILES | Pf apPOL inh | mHTT CaM bind
CC(C)c1n[nH]c(C2CCCN2C(=O)Cc2ccsc2)n1 (configuration not stated) | – | –
O=C1C(Nc2ccc(O)cc2)=CC(=NS(=O)(=O)c2cccs2)c2ccccc21 | – | 94
COc1cccc(-c2nc(-c3ccc4oc(C)nc4c3)no2)c1 | – | –
CC1=C(c2ccccc2)S(=O)(=O)N=C1N1CCCN(C(=O)CC(C)C)CC1 | – | –
Cc1ccc(NC(=O)C(=O)c2c(O)[nH]c3ccccc23)cc1 | – | –
COc1ccc(-n2c(CCC(=O)O)ccc2-c2cccs2)cc1Cl | – | –
Cn1nc(-c2nnc(-c3ccccc3F)o2)c2c1CCN(C(=O)c1c(F)cccc1F)C2 | – | –
CC1CCc2c(sc3nc4c5ccccc5c(Cl)nn4c(=O)c23)C1 (configuration not stated) | – | –
CC(=O)N1CCCN(C(=O)NC2CCCCC2)CC1 | – | –
COc1ccccc1C(NC(=O)C1CCCCC1)c1ccc2cccnc2c1O (configuration not stated) | – | 100.0
N#Cc1cccc(NC(=O)c2ccncc2)c1 | – | ·
COc1ccc(C(CNC(=O)Cc2ccc(Cl)cc2)N2CCN(C)CC2)cc1 (configuration not stated) | – | –
Cc1cc(NC(=O)CSc2nc3n[nH]c(C)c3c(=N)n2-c2ccc(Cl)c(C)c2)no1 | – | –
O=C(COc1ccccc1)NCC1Cc2cccc(F)c2O1 (configuration not stated) | – | –
Cc1ccc(C)c(S(=O)(=O)NCCC2CCN(C(=O)c3ccc(F)cc3)CC2)c1 | – | 61.1
O=C(Nc1ccc(F)c(F)c1)c1ccc(F)c(S(=O)(=O)NCCc2ccc(Cl)cc2)c1 | – | 50
CCOc1ccc(CN2CCc3nc(N4CCCC4)ncc3C2)cc1 | – | –
COc1cc(NC(=O)N2CCOc3ccc(C)cc32)cc(OC)c1OC | – | –
COc1ccc(C2=N/C(=C\c3ccccc3[N+](=O)[O-])C(=O)O2)c(Cl)c1 | 77 | –
O=C(CSc1ccc(F)cc1)Nc1nnc(Cc2cccs2)o1 | – | –
O=C(COc1ccc(Cl)cc1Cl)Nc1ccccc1F | – | –
COc1ccc(-c2n[nH]c(C3CC3)c2NC(C)=O)cc1OC | – | –
c1ccc(NC(c2ccccc2)c2ccncc2)cc1 (configuration not stated) | – | –
COc1ccc(NC(=O)N2CCC(n3c(-c4ccoc4)nc4cccnc43)C2)cc1 (configuration not stated) | – | –
COc1ccc(OC)c(Nc2ncc3c(n2)CCN(Cc2cccc(C)c2)C3)c1 | – | 64
SMILES | Pf apPOL inh | mHTT CaM bind
O=C(NCCc1c[nH]c2ccccc12)c1cc2nc(-c3cccs3)cc(C(F)(F)Cl)n2n1 | – | 82
CC(C)n1c(=O)c(NCc2ccccc2Br)nc2ccncc21 | – | –
COc1cccc2cc(C(N)=O)c(=Nc3ccc(O)cc3)oc12 | – | 99
O=C(Nc1cccc(F)c1)N1CCn2cccc2C1Cc1ccccc1 (configuration not stated) | – | –
CC1=NN(c2ccccc2)C(=O)/C1=C/c1ccc(-c2ccc([N+](=O)[O-])cc2C)o1 | – | –
CCc1cc(C(=O)Nc2ccc(Cl)cc2)nc2ccnn12 | – | –
CCN1c2ccc(C)cc2C(=O)NC12CCN(C(=O)c1ccc(Cl)cc1)CC2 | – | –
CCOc1ccc(C(=O)N2CCC(c3nc(-c4cccc(NC(=O)CC)c4)no3)CC2)cc1 | – | –
Cn1cnc2cc(NCc3ccc(Br)cc3)ccc21 | – | –
CC(C)C(=O)N1CCc2c(c(C(=O)NCc3ccc4c(c3)OCO4)nn2C)C1 | – | –
Cc1cc(Nc2ccc(C(N)=O)cc2)nc(-n2nc(C)cc2C)n1 | – | 94.9
COc1ccc(C2CC(=O)Nc3n[nH]c(-c4ccc(Cl)cc4)c32)cc1OC (configuration not stated) | – | –
CC(=O)Nc1cccc(N=Cc2cc(Cc3ccccc3Cl)cc([N+](=O)[O-])c2O)c1 | – | 98
CCCCc1ccc(/C=C(\C#N)C(N)=S)s1 | · | 63
CC(=O)N1CCCC1c1nc2cc(-c3ccc(F)cc3F)ccc2o1 (configuration not stated) | – | –
CC1CCCCN1S(=O)(=O)c1ccc(F)c(C(=O)Nc2cccc(Cl)c2)c1 (configuration not stated) | – | –
COc1cc(OC)c(C2N(c3ccc(Cl)c(Cl)c3)C(=O)C3CCCN32)cc1OC (configuration not stated) | – | 98
COc1ccc(Br)cc1C1NCCS1 (configuration not stated) | – | –
O=S(=O)(NCC1(O)CCOCC1)c1ccc2c(c1)CCCC2 | – | –
COc1ccc(C2=NC3(CCCCC3)N(CC(=O)Nc3ccc(F)c(Cl)c3)C2=O)cc1 | – | 100
O=C(Nc1ccc(F)c(F)c1)C(NS(=O)(=O)c1cccs1)c1ccccc1 (configuration not stated) | – | –
O=C1Nc2ccc(Br)cc2/C1=C/c1ccc(O)c(O)c1 | – | 96.0
O=C(NC1CCCCCCC1)C1c2cccn2CC(=O)N1Cc1ccccc1 (configuration not stated) | – | –
Cc1ccc(CNC(=O)c2ccc3c(c2)nc2n3CCN(C(C)C)C2=O)cc1C | – | –
O=C(Nc1nnc(-c2ccc(Cl)cc2Cl)s1)c1cccs1 | – | –

Screening data: PubChem, University of Kansas High Throughput Screening Laboratory
